Test results taken from PubChem BioAssay (Tox21).
Records with an inconclusive call do not appear. Calls of active or inactive are those of the source. Unless noted, calls follow the shape of the dose curve; as a rule, active = well fitted curve in the direction sought with a large enough effect in the repeat runs; inconclusive = weak or mixed curves; inactive = no such curve, though single readings can be large; an effect the other way counts as inactive or inconclusive.

Assays:
[1] = biological target: Thyrotropin receptor (Homo sapiens) (UniProt P16473); test: qHTS assay to identify small molecule antagonists of the thyroid stimulating hormone receptor (TSHR) signaling pathway (AID 1259385; calls by dose curve; also: nearly all actives have a fitted effect of over 20% in size)
Outline: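 TSHR-HEK293 cells (800/well) plated 18 h, then compounds with Ro20-1724 and TSH at 1.5 ng/mL final, 30 min at room temperature. cAMP quantified by HTRF (cAMP-d2/anti-cAMP-cryptate, 1 h); 15 concentrations in triplicate.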

[2] = qHTS assay to identify small molecule agonists of the estrogen receptor alpha (ER-alpha) signaling pathway in the presence of an antagonist - cell viability counter screen (AID 1259386);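 also: series mostly up to about 92 µM; cells exposed to compounds for 22 h at 37 °C before the viability read; nearly all actives have a fitted effect of over 30% in size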
Outline: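 VM7Luc4E2, stripped-serum pre-culture 5 d; 24hr plating; +ICI-182,780 10.0nM final; cpds 15 conc, 22hr, 37C/5% CO2; CellTiter-Fluor added at 21hr, fluorescence 1hr later.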

[3] = biological target: Progesterone receptor (Homo sapiens) (UniProt P06401); test: qHTS assay to identify small molecule agonists of the progesterone receptor (PR) signaling pathway (AID 1346784; calls by dose curve; also: nearly all actives have a fitted effect of over 30% in size)
Outline: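 Using charcoal-stripped serum (2%) to limit endogenous steroids, PR-UAS-bla HEK 293T cells received compounds for 16 hr at 37C after 6 hr plating; beta-lactamase FRET fluorescence was recorded following 2 hr substrate loading at room temperature.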

[4] = biological target: Progesterone receptor (Homo sapiens) (UniProt P06401); test: qHTS assay to identify small molecule antagonists of the progesterone receptor (PR) signaling pathway (AID 1346795; active = well fitted inhibition curve with a large enough effect in the signal ratio in the repeat runs, not every such curve was filed as active; the % refers to the signal ratio)
Outline: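 Inhibition of R5020-induced (1 nM final) beta-lactamase reporter signal in PR-UAS-bla HEK293T cells was scored by FRET fluorescence after overnight (16 hr) compound treatment.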

[5] = qHTS assay to identify small molecule antagonists of the progesterone receptor (PR) signaling pathway - cell viability counter screen (AID 1346798); also: series mostly up to about 92 µM; nearly all actives have a fitted effect of over 50% in size
Outline: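 ATP content as viability readout: CellTiter-Glo luminescence, 30 min room temperature, in PR-UAS-bla HEK293T cells after 16 hr compound/R5020 treatment at 37C and 5% CO2.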

[6] = qHTS assay to identify small molecule agonists of the progesterone receptor (PR) signaling pathway - cell viability counter screen (AID 1346799; calls by dose curve; also: nearly all actives have a fitted effect of over 45% in size)
Outline: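 Cytotoxicity in PR-bla HEK293T cells: 16 h compound, 37C; CellTiter-Glo added post-FRET read; luminescence after 30 min RT.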

[7] = qHTS assay to identify small molecule antagonists of the TGF-beta/Smad signaling pathway - cell viability counter screen (AID 1346824); also: nearly all actives have a fitted effect of over 50% in size
Outline: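 SBE-bla HEK 293T cells, incubated overnight, then compound plus 0.25 ng/mL TGF-beta1 (stock added) for 5 hr at 37 C. Viability was read in the same wells by CellTiter-Glo luminescence after 30 min at room temperature.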

[8] = qHTS assay to identify small molecule agonists of the TGF-beta/Smad signaling pathway (AID 1346859; active = well fitted activation curve with a large enough effect in the signal ratio in the repeat runs, not every such curve was filed as active; the % refers to the signal ratio; also: series mostly up to about 77 µM)
Outline: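 Stable Smad binding element-beta-lactamase HEK 293T cells; 5 hr compound exposure at 37 C under 5% CO2; 2 hr room-temperature substrate step; fluorescence excited at 405 nm, collected at 460 nm and 530 nm.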

[9] = Human pregnane X receptor (PXR) small molecule agonists, qHTS cell viability counter screen (AID 1346977); also: nearly all actives have a fitted effect of over 50% in size
Outline: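 Readout is CellTiter-Fluor fluorescence from PXR-Luc HepG2 cells. Plated cells rested 5hr, then were treated with compounds for 24hr at 37C and 5% CO2, with reagent present during the last hour.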

[10] = Caspase-3/7 induction in HepG2 cells by small molecules, qHTS assay (AID 1346978); also: nearly all actives have a fitted effect of over 15% in size
Outline: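 Wild-type HepG2 cells, 2,000/well, settled 5 hr at 37 C and 5% CO2, then compound-treated for 17 hr; caspase-3/7 activity read by luminescent Caspase-Glo 3/7 after 30 min at room temperature.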

[11] = Caspase-3/7 induction in CHO-K1 cells by small molecules, qHTS cell viability counter screen (AID 1346979); also: nearly all actives have a fitted effect of over 35% in size
Outline: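 To flag cytotoxic compounds, treated CHO-K1 wild-type cells were given CellTiter-Fluor at 16hr and read fluorescently after 1hr at 37C; the caspase-3/7 luminescence was measured in these same wells.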

[12] = Caspase-3/7 induction in CHO-K1 cells by small molecules, qHTS assay (AID 1346980); also: nearly all actives have a fitted effect of over 15% in size
Outline: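 Wild-type CHO-K1 cells exposed to compounds for 17hr at 37 C, 5% CO2. Caspase-3/7 activity then measured by Caspase-Glo 3/7 luminescence after 30min at room temperature.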

[13] = Caspase-3/7 induction in HepG2 cells by small molecules, qHTS cell viability counter screen (AID 1346981); also: series mostly up to about 92 µM; nearly all actives have a fitted effect of over 30% in size
Outline: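 HepG2, WT, 2,000 cells/well; 5 hr pre-incubation 37 C/5% CO2; compound pin-transferred from DMSO; 16 hr exposure; CellTiter-Fluor, 1 hr; fluorescence read.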

[14] = biological target: Nuclear receptor subfamily 1 group I member 2 (Homo sapiens) (UniProt O75469); test: Human pregnane X receptor (PXR) small molecule agonists, qHTS assay (AID 1346982); also: nearly all actives have a fitted effect of over 35% in size
Outline: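 Luciferase signal from ONE-Glo (30 min, room temperature) measured activation of hPXR-driven CYP3A4 reporter expression in PXR-Luc HepG2 cells treated with compounds for 24 hr at 37 C.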

[15] = qHTS assay to identify small molecule agonists of the TGF-beta/Smad signaling pathway - cell viability counter screen (AID 1346829); also: top concentration of the series differs between compounds; nearly all actives have a fitted effect of over 45% in size
Outline: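 Cytotoxicity counter screen: CellTiter-Glo luminescence (30 min, room temperature) measured in the SBE-bla HEK 293T reporter wells after 5 hr compound treatment at 37 C and the 2 hr substrate step.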

[16] = biological target: Thyrotropin-releasing hormone receptor (Homo sapiens) (UniProt P34981); test: qHTS assay to identify small molecule antagonists of the thyrotropin-releasing hormone receptor (TRHR) signaling pathway (AID 1346877; active = well fitted inhibition curve with a large enough effect in the repeat runs, not every such curve was filed as active; also: series mostly up to about 51 µM)
Outline: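 Intracellular calcium fluorescence, read kinetically every second over 3 min, reports TRH-evoked signalling in HEK293 cells carrying TRHR. Test compounds were added 5 min ahead of a 1 nM TRH challenge.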

[17] = biological target: Thyrotropin-releasing hormone receptor (Homo sapiens) (UniProt P34981); test: qHTS assay to identify small molecule agonists of the thyrotropin-releasing hormone receptor (TRHR) signaling pathway (AID 1346891; calls by dose curve;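 also: HEK293 cells expressing TRHR with calcium dye readout; series mostly up to about 58 µM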)
Outline: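 In 1536-format, 1500 TRHR-Hek293 cells per well grew 18 h, took up calcium dye for 2 h at 37 °C, received compound, and were read kinetically; 15-point titrations, triplicates.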

[18] = biological target: Nuclear receptor subfamily 1 group I member 2 (Rattus norvegicus) (UniProt Q9R1A7); test: Rat pregnane X receptor (rPXR) activation by small molecules, qHTS assay (AID 1346983); settings: rPXR luciferase reporter cells, One-Glo luminescence, 24 h; stronger effect = higher value; also: nearly all actives have a fitted effect of over 20% in size
Outline: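 Cell-based rPXR activation assay: rPXR cells, 2,000 per well, rested 5hr at 37 C, then exposed to compounds in DMSO for 24 hr at 37 C. Luciferase activity read by One-Glo luminescence after 30 min at room temperature.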

[19] = biological target: Nuclear receptor subfamily 1 group I member 2 (Homo sapiens) (UniProt O75469); test: CYP3A4 induction through human pregnane X receptor (PXR) by small molecules, qHTS assay (AID 1346984); also: nearly all actives have a fitted effect of over 40% in size
Outline: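 Luminescence readout: luciferase signal after One-Glo (30 min, room temperature), following 3 h at 37C with 3uM final Luciferin-IPA P450 substrate. Cells were DPX-2 (HepG2, PXR/CYP3A4-luc co-transfected) dosed for 24 h.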

[20] = biological target: Nuclear receptor subfamily 1 group I member 2 (Homo sapiens) (UniProt O75469); test: Human pregnane X receptor (PXR) activation by small molecules, qHTS assay (AID 1346985); also: nearly all actives have a fitted effect of over 40% in size
Outline: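 DPX-2 cells (HepG2 co-transfected with a PXR response element and a CYP3A4-promoter luciferase construct) were seeded at 2,000 per well, rested 5 hr at 37C, then exposed to DMSO-dissolved compounds for 24 hr. Activation was read as luciferase luminescence.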
% is scaled to controls: 0 for no effect and ±100 for the full control effect.

Chain of Nuclear receptor subfamily 1 group I member 2 (Homo sapiens) (O75469 whole entry, looked up): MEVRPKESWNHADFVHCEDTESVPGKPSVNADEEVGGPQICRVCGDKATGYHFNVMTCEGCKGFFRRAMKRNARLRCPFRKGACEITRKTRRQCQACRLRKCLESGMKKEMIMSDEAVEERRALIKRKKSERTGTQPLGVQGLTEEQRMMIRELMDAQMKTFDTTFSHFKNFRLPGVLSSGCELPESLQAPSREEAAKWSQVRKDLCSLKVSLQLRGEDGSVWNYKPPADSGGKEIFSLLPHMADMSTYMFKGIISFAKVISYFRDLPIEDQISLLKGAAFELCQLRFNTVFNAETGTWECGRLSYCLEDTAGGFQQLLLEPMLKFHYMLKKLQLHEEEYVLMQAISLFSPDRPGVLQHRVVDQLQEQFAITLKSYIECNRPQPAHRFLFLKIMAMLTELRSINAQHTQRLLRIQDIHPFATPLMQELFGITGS
Chain of Thyrotropin-releasing hormone receptor (Homo sapiens) (P34981 whole entry, looked up): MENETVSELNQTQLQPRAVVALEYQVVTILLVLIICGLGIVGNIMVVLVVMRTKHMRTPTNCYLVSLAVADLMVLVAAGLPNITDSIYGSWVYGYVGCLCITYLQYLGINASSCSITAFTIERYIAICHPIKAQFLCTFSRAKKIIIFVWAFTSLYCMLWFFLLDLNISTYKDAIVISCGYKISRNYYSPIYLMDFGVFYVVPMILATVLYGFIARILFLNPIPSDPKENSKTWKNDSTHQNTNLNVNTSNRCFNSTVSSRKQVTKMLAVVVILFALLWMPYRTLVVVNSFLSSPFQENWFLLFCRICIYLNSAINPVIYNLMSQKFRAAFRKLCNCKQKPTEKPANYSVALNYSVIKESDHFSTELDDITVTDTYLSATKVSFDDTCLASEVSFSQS
Chain of Progesterone receptor (Homo sapiens) (P06401 whole entry, looked up): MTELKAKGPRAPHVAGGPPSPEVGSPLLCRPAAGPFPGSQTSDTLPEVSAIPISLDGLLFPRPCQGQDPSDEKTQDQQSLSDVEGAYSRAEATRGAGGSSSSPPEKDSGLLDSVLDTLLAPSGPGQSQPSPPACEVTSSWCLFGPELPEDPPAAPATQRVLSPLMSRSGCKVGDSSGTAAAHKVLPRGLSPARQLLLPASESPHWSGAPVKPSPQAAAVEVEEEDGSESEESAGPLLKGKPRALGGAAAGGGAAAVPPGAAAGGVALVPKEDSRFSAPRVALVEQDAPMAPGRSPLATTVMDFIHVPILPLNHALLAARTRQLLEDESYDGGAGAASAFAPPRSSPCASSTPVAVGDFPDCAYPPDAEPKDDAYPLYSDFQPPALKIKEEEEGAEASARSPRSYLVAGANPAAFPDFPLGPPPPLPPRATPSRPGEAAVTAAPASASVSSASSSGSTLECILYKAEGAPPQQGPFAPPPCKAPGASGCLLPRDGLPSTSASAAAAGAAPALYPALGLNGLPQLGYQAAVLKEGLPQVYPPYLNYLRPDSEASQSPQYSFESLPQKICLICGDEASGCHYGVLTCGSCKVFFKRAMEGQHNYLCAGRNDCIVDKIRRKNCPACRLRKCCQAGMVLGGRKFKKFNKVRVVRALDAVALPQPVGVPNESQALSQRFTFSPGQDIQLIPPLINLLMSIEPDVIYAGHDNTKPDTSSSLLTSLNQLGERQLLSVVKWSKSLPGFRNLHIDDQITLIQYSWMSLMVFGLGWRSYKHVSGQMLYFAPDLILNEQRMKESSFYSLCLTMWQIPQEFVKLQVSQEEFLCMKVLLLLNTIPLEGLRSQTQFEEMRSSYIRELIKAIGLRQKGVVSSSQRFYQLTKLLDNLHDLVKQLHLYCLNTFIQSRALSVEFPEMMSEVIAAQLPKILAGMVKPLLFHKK
Chain of Thyrotropin receptor (Homo sapiens) (P16473 whole entry, looked up): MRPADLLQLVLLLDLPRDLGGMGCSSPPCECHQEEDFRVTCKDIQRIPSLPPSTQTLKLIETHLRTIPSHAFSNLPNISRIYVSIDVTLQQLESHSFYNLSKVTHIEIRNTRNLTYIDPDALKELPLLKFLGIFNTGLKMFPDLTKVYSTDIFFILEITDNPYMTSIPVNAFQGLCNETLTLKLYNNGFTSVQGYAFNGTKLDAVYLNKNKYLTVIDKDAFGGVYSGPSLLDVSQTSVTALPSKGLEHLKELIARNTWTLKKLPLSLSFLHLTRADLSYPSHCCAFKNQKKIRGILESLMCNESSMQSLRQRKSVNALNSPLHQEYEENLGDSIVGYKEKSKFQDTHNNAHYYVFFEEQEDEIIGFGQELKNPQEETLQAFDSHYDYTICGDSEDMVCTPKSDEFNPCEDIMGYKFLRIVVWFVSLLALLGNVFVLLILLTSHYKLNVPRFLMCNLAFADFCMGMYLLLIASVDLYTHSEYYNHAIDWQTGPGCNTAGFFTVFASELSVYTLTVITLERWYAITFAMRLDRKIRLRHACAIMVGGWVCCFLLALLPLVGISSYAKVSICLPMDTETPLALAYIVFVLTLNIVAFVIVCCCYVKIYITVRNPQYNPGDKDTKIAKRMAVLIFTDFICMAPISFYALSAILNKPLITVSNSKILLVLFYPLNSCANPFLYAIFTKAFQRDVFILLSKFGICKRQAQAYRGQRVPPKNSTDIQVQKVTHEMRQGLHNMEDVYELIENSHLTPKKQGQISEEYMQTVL
Chain of Nuclear receptor subfamily 1 group I member 2 (Rattus norvegicus) (Q9R1A7 whole entry, looked up): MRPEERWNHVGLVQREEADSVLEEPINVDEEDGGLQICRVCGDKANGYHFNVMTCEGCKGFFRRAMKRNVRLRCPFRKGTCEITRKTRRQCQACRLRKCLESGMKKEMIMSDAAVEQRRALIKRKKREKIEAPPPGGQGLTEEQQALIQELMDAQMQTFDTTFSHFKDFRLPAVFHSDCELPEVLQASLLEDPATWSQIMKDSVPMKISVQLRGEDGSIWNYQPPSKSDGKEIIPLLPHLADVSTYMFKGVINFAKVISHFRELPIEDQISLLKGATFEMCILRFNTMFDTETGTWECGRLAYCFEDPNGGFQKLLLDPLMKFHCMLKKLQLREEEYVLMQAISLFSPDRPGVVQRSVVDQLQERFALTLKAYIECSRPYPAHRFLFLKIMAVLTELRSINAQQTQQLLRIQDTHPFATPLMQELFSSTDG

O=C1CCCCC1Cl (configuration not stated)
inactive: outcome [1] | Potency [2] | Potency [3] | Potency [4] | Potency [5] | Potency [6] | outcome [7] | outcome [8] | Potency [9] | outcome [10] | Potency [11] | outcome [12] | Potency [13] | Potency [14]

CCOP(=O)(CN(CCO)CCO)OCC
inactive: outcome [1] | Potency [2] | Potency [3] | Potency [4] | Potency [5] | Potency [6] | outcome [7] | Potency [15] | outcome [8] | Potency [9] | outcome [10] | outcome [12] | Potency [13] | Potency [14]

O=C(NC(=O)c1c(F)cccc1F)Nc1cc(Cl)c(F)c(Cl)c1F
inactive: outcome [1] | Potency [2] | Potency [3] | Potency [4] | Potency [5] | Potency [6] | Potency [15] | outcome [8] | Potency [16] | outcome [17] | Potency [9] | outcome [10] | Potency [11] | outcome [12] | Potency [13]

CCCCCCC(=O)CCCCCC/C=C/C[C@@H](O)[C@H](O)[C@@](N)(CO)C(=O)O
inactive: activity change, negative = inhibition [1] -2.59% [at 19 µM] | activity change, negative = cytotoxicity [2] -0.798% [at 19 µM] | activation [3] -0.536% [at 19 µM] | activity change, negative = inhibition [4] 0.638% [at 18.9 µM] | activity change, negative = cytotoxicity [5] -9.78% [at 18.9 µM] | activity change, negative = cytotoxicity [6] -2.82% [at 19 µM] | viability change, negative = cytotoxic [7] -3.48% [at 15.8 µM] | activation [8] -6.21% [at 15.8 µM] | activity, negative = inhibition [16] 7.27% [at 10.5 µM] | activation [17] 0.008% [at 11.8 µM] | activity change, negative = cytotoxicity [9] 6.98% [at 19 µM] | caspase activation [10] 0.643% [at 19 µM] | activity change, negative = cytotoxicity [11] 4.97% [at 19 µM] | caspase-3/7 activation [12] 2.67% [at 19 µM] | activity change, negative = cytotoxicity [13] 5.08% [at 19 µM] | activation [14] -4.6% [at 19 µM] | max activation [18] -5.78% | Potency [19] | Potency [20]
